Assay results from PubChem BioAssay (EPA / NIEHS).
Inconclusive results are not listed. Active and inactive are the calls of the source. How the source made its calls, unless noted: active means hit-call score of the fitted dose curve at least 0.9, where 1 is the maximum; inconclusive means response in the unintended direction; inactive means score below 0.9.

Experiments:
[1] = molecular target: Retinoic acid receptor alpha (Homo sapiens) (UniProt P10276); experiment: ATG_DR5_RAR_CIS: Attagene CIS-FACTORIAL HepG2 Assay for human Retinoic Acid Receptor Alpha (RARE), DR5 submotif (AID 2282934; active means hit-call score of the fitted dose curve at least 0.9, where 1 is the maximum; inactive means score below 0.9); conditions: HepG2 Attagene cis-factorial RARE DR5 reporter, mRNA; actives raise or lower the signal
How it was run: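 Transient MRTU transfection of HepG2; 24 h compound treatment; TriZol RNA, oligo(dT) RT, PCR, FAM labelling, capillary electrophoresis. Bidirectional fit vs DMSO. Endogenous TF activity at DR5 RARE.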

[2] = ATG_M_19_TRANS: Attagene TRANS-FACTORIAL HepG2 Assay for M19 Transcription Factor (Internal Marker) (AID 2282974); conditions: HepG2 Attagene TRANS-FACTORIAL M19 internal marker reporter
How it was run: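 Background-control readout: after 24 h chemical exposure of transfected HepG2 carrying GAL4-driven reporter units, RNA was reverse-transcribed, amplified, fluorescently labeled and sized by capillary electrophoresis; gain-of-signal fit against DMSO.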

[3] = ATG_GAL4_TRANS: Attagene TRANS-FACTORIAL HepG2 Assay for GAL4 (Internal Marker) (AID 2282976); conditions: HepG2 Attagene TRANS GAL4 internal marker reporter
How it was run: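 HepG2 cells transiently transfected with multiplexed GAL4-UAS reporter constructs were dosed for 24 h. Reporter mRNA was measured by RT-PCR, 6-FAM primer extension, HpaI digestion and capillary electrophoresis, and gain of signal was fitted relative to DMSO.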

[4] = molecular target: human Peroxisome Proliferator-activated Receptor alpha (PPARa), PPARA (gene 5465) (UniProt Q07869); experiment: ATG_PPARa_TRANS: Attagene TRANS-FACTORIAL HepG2 Assay for human Peroxisome Proliferator-activated Receptor alpha (PPARa) (AID 2283001)
How it was run: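 Reporter transcripts quantified by RT-PCR plus capillary electrophoresis after 24 h treatment, fitted upward relative to DMSO. Cells: human HepG2 transiently carrying multiple GAL4-UAS reporter units driven by NR-Gal4 chimeras.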

[5] = molecular target: human Peroxisome Proliferator-activated Receptor delta (PPARd), PPARD (gene 5467) (UniProt Q03181); experiment: ATG_PPARd_TRANS: Attagene TRANS-FACTORIAL HepG2 Assay for human Peroxisome Proliferator-activated Receptor delta (PPARd) (AID 2283002)
How it was run: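 Transient HepG2 transfection (multiple GAL4-UAS RTUs, chimeric receptor-Gal4); 24 h dosing; total RNA → oligo(dT) RT → PCR → 6-FAM primer extension → HpaI cut → CE. Positive direction vs DMSO.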

[6] = TOX21_p53_BLA_p4_viability: Viability Assessment in the Tox21 HCT-116 p53 Agonism Beta-lactamase Assay, Phase 4 (AID 2283597);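 further: hits lower the luminescence signal meaning cytotoxicity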
How it was run: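 Cytotoxicity was inferred from loss of CellTiter-Glo luminescence. HCT116 cells had been dosed with compounds after 5 h plating, incubated 16 h at 37C and 5% CO2, and exposed to the CCF4-AM substrate for 2 h.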

[7] = TOX21_p53_BLA_p5_viability: Viability Assessment in the Tox21 HCT-116 p53 Agonism Beta-lactamase Assay, Phase 5 (AID 2283600)
How it was run: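 Luciferase-coupled ATP quantitation of cells treated for 16 h (37C, 5% CO2) with test chemicals delivered in DMSO via a 217-fold dilution; 4000 cells/well; reagent incubated 30 min at room temperature before luminescence reading.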

[8] = CCTE_Harrill_HTTr_Apoptosis_MCF7: CCTE's 6-hour Apoptosis Assessment for the High-Throughput Transcriptomics (HTTr) Platform, in MCF-7 cells cultured in DMEM + 10% fetal bovine serum, Harrill Lab (AID 2284011; active means hit-call score of the fitted dose curve at least 0.9, where 1 is the maximum; inactive means score below 0.9)
How it was run: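 MCF-7 cells in DMEM + 10% fetal bovine serum were exposed to chemicals for 6 hours over an eight-point dilution series. Caspase-3/7 activation was imaged by high content imaging with CellEvent Caspase 3/7 Green; bidirectional fitting used DMSO as baseline.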

[9] = molecular target: Bile acid receptor (Homo sapiens) (UniProt Q96RI1); experiment: ATG_IR1_CIS: Attagene CIS-FACTORIAL HepG2 Assay for human Nuclear Receptor Subfamily 1 Group H Member 4 (NR1H4), IR1 submotif (AID 2282946; active means hit-call score of the fitted dose curve at least 0.9, where 1 is the maximum; inactive means score below 0.9); conditions: IR1 reporter transcription, actives raise or lower the signal
How it was run: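 HepG2 cells transiently transfected with multiplexed cis-element reporter units read endogenous transcription factor activity. After 24 h compound exposure, reporter mRNA was quantified by RT-PCR, fluorescent labelling, HpaI digestion and capillary electrophoresis; bidirectional fitting versus DMSO baseline.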

[10] = molecular target: Nuclear receptor subfamily 1 group I member 3 (Homo sapiens) (UniProt Q14994); experiment: ATG_CAR_TRANS: Attagene TRANS-FACTORIAL HepG2 Assay for human Constitutive Androstane Receptor (CAR) (AID 2282969); conditions: HepG2 Attagene TRANS-FACTORIAL CAR reporter;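 further: activators raise reporter mRNA above DMSO so AC50 marks induction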
How it was run: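 Signal is reporter mRNA induction relative to DMSO, measured 24 h after dosing by RT-PCR with fluorescent primer extension and capillary electrophoresis. Human HepG2 liver cells carried transiently transfected chimeric NR-Gal4/GAL4-UAS reporter constructs.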

[11] = molecular target: Oxysterols receptor LXR-beta (Homo sapiens) (UniProt P55055); experiment: ATG_LXRb_TRANS: Attagene TRANS-FACTORIAL HepG2 Assay for human Liver X Receptor beta (LXRb) (AID 2282981); conditions: HepG2 Attagene TRANS GAL4-LXRb reporter, mRNA
How it was run: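 After 24 h chemical treatment of transfected HepG2 cells carrying exogenous NR-Gal4 chimeras, reporter mRNA was quantified by fluorescent RT-PCR and capillary electrophoresis; activity taken as increase over DMSO controls.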

[12] = molecular target: Hepatocyte nuclear factor 4-alpha (Homo sapiens) (UniProt P41235); experiment: ATG_HNF4a_TRANS: Attagene TRANS-FACTORIAL HepG2 Assay for human Hepatocyte Nuclear Factor 4 alpha (HNF4a) (AID 2282982); conditions: HepG2 HNF4a transactivation reporter, mRNA readout
How it was run: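 Activity of an exogenous HNF4a–Gal4 fusion scored as induced GAL4-UAS reporter transcripts after 24 h chemical exposure of transfected human HepG2 cells. Read-out via RT-PCR with 6-FAM labelling and capillary electrophoresis; rise over DMSO baseline.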

[13] = molecular target: human Retinoid X Receptor beta (RXRb), RXRB (gene 6257) (UniProt P28702); experiment: ATG_RXRb_TRANS: Attagene TRANS-FACTORIAL HepG2 Assay for human Retinoid X Receptor beta (RXRb) (AID 2283013)
How it was run: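 Readout is reporter transcript induction after 24 h dosing. It is measured by RT-PCR of total RNA followed by fluorescent capillary electrophoresis. HepG2 liver cells carry transfected multiple reporter units driven by an exogenous RXRb-Gal4 fusion; activity is relative to DMSO.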

[14] = molecular target: human Thyroid Receptor alpha (THRa1), THRA (gene 7067) (UniProt P10827); experiment: ATG_THRa1_TRANS: Attagene TRANS-FACTORIAL HepG2 Assay for human Thyroid Receptor alpha (THRa1) (AID 2283014)
How it was run: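 HepG2 cells transiently transfected with multiplexed GAL4-UAS reporter units for exogenous chimeric THRa1-Gal4; reporter mRNA measured 24 h after dosing by RT-PCR, 6-FAM labelling, HpaI digestion and capillary electrophoresis. Gain-of-signal fitted versus DMSO baseline.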

[15] = molecular target: human Vitamin D Receptor (VDR), VDR (gene 7421) (UniProt P11473); experiment: ATG_VDR_TRANS: Attagene TRANS-FACTORIAL HepG2 Assay for human Vitamin D Receptor (VDR) (AID 2283022)
How it was run: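 HepG2 cells were transiently transfected with multiple GAL4-UAS reporter units, so signal reflects exogenous chimeric receptor-Gal4 activity. After 24 h compound exposure, reporter mRNA was measured by RT-PCR, fluorescent labelling and capillary electrophoresis, fitted for gain of signal versus DMSO.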

[16] = TOX21_p53_BLA_p2_viability: Viability Assessment in the Tox21 HCT-116 p53 Agonism Beta-lactamase Assay, Phase 2 (AID 2283591);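 further: compound exposure lasted 16 h at 37 °C; actives lower the ATP signal meaning cytotoxicity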
How it was run: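 Cytotoxicity readout: CellTiter-Glo ATP luminescence, 30 min at room temperature, after the beta-lactamase read. Cells were HCT116 exposed 16 h at 37C to compounds pin-transferred at 217-fold dilution from DMSO stocks.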

[17] = TOX21_p53_BLA_p3_viability: Viability Assessment in the Tox21 HCT-116 p53 Agonism Beta-lactamase Assay, Phase 3 (AID 2283593);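 further: cells exposed to compound for 16 h before reading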
How it was run: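 Cellular ATP was quantified by CellTiter-Glo luminescence, read after 30 min at room temperature. Beforehand, HCT116 cells (4000/well) received compound 5 h post-seeding, 217-fold diluted from DMSO, then incubated 16 h at 37C.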

[18] = molecular target: Oxysterols receptor LXR-alpha (Homo sapiens) (UniProt Q13133); experiment: ATG_LXRa_TRANS: Attagene TRANS-FACTORIAL HepG2 Assay for human Liver X Receptor alpha (LXRa) (AID 2282980); conditions: HepG2 Attagene TRANS reporter, LXRa transactivation
How it was run: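 HepG2 cells were transiently transfected with multiplexed reporter units driven by chimeric LXRa–GAL4 fusion proteins, then dosed for 24 h. Reporter mRNA was quantified by RT-PCR, fluorescent labelling and capillary electrophoresis; gain of signal fitted against DMSO baseline.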

[19] = ACEA_ER_AUC_viability: ACEA Biosciences xCELLigence Real-Time Cell Analysis on Estrogen Receptor Agonism for Viability (AID 2283782);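 further: hit means loss of impedance signal meaning reduced cell growth or viability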
How it was run: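 Viability endpoint: reduced impedance area under the curve relative to DMSO, recorded by real-time electrode sensing over ~80 h of continuous exposure. Duplicate plates of T47D in hormone-depleted medium; eight concentrations, 1:4 dilutions, 100 uM maximum.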

[20] = molecular target: human RAR-related Orphan Receptor beta (RORb), RORB (gene 6096) (UniProt Q92753); experiment: ATG_RORb_TRANS: Attagene TRANS-FACTORIAL HepG2 Assay for human RAR-related Orphan Receptor beta (RORb) (AID 2283010)
How it was run: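 Read-out is reporter mRNA induction, quantified by RT-PCR with fluorescent capillary electrophoresis, 24 h post-dose in transiently transfected HepG2 expressing exogenous NR-Gal4 chimera. Activity fitted upward versus DMSO.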

Hepatocyte nuclear factor 4-alpha (Homo sapiens), sequence (P41235 whole entry, looked up, the tested form may be a part): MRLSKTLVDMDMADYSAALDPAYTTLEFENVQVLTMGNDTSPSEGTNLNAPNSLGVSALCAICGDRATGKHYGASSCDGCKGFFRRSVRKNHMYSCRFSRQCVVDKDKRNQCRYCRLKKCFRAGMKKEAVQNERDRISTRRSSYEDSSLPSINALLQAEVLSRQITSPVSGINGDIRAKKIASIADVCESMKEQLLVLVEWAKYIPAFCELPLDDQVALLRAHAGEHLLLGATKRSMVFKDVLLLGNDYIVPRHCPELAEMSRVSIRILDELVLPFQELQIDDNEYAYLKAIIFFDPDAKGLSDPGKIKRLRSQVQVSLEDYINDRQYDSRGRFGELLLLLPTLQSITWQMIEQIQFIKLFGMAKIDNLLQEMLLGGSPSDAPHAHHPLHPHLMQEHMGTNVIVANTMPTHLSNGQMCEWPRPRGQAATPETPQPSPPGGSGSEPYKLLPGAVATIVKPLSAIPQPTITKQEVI
human Retinoid X Receptor beta (RXRb), RXRB (gene 6257), sequence (P28702 whole entry, looked up, the tested form may be a part): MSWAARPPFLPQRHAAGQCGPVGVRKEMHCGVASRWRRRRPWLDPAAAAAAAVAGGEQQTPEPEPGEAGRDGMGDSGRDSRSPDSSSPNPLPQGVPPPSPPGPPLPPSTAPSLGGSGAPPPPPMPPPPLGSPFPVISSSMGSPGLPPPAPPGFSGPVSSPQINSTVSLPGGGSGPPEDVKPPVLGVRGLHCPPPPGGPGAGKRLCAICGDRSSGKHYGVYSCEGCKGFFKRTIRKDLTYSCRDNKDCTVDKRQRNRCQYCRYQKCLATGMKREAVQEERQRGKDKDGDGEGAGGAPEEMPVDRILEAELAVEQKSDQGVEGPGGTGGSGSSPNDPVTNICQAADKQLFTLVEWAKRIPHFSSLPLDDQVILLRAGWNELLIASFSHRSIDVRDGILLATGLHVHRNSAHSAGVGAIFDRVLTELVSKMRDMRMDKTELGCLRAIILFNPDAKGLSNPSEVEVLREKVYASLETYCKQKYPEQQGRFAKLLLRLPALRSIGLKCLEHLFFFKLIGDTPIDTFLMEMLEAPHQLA
human Peroxisome Proliferator-activated Receptor delta (PPARd), PPARD (gene 5467), sequence (Q03181 whole entry, looked up, the tested form may be a part): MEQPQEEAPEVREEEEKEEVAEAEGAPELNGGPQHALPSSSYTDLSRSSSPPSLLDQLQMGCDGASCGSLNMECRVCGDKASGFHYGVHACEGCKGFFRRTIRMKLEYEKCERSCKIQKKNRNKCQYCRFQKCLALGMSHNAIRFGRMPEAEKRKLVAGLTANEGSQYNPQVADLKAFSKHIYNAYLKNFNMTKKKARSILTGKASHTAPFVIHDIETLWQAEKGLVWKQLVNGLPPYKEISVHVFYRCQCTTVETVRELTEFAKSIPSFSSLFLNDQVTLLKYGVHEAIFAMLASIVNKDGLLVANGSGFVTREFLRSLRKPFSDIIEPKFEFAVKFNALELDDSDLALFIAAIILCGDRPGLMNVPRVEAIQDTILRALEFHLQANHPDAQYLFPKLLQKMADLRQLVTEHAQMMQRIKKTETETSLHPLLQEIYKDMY
Oxysterols receptor LXR-beta (Homo sapiens), sequence (P55055 whole entry, looked up, the tested form may be a part): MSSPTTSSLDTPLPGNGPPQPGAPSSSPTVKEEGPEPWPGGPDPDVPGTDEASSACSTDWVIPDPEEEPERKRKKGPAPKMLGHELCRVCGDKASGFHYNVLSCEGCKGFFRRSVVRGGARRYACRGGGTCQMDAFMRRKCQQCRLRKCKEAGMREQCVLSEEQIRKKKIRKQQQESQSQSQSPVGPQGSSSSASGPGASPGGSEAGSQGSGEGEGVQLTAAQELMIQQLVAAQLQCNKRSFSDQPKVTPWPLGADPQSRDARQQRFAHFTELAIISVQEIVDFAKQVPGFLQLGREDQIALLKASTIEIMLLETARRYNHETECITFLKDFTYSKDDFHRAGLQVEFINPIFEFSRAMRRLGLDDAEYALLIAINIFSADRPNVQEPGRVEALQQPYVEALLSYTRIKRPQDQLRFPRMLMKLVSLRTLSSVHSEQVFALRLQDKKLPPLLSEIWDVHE
Nuclear receptor subfamily 1 group I member 3 (Homo sapiens), sequence (Q14994 whole entry, looked up, the tested form may be a part): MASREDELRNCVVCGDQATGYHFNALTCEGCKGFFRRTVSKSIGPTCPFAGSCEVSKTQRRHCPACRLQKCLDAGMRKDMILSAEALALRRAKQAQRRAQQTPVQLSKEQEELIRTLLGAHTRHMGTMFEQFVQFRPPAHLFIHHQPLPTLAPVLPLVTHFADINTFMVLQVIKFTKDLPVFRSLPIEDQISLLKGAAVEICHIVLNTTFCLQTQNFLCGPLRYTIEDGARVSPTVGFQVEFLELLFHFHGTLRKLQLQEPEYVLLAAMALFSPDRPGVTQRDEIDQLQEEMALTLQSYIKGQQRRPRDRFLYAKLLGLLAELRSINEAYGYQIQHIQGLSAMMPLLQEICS
human Vitamin D Receptor (VDR), VDR (gene 7421), sequence (P11473 whole entry, looked up, the tested form may be a part): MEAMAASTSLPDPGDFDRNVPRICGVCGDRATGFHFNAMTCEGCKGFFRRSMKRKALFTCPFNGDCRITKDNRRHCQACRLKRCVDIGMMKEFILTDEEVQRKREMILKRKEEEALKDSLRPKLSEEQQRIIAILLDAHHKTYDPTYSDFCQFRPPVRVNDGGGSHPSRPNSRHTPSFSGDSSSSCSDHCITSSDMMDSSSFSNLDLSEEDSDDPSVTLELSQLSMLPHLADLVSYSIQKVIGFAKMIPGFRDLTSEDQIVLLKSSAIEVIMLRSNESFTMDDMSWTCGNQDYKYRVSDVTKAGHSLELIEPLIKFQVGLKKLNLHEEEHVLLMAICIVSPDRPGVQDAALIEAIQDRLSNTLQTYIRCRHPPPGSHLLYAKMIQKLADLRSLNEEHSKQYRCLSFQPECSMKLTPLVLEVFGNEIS
Retinoic acid receptor alpha (Homo sapiens), sequence (P10276 whole entry, looked up): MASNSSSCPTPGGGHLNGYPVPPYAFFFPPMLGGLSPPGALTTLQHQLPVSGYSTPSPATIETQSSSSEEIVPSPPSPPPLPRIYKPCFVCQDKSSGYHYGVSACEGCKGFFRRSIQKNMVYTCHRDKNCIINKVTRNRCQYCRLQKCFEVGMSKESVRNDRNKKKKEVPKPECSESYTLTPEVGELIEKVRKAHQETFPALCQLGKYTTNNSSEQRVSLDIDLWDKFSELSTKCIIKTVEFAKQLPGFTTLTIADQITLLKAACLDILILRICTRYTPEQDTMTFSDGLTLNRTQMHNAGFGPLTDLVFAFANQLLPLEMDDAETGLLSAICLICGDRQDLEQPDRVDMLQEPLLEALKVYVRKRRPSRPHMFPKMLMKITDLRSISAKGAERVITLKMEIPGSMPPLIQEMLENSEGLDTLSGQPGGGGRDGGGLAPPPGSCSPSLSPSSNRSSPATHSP
Bile acid receptor (Homo sapiens), sequence (Q96RI1 whole entry, looked up): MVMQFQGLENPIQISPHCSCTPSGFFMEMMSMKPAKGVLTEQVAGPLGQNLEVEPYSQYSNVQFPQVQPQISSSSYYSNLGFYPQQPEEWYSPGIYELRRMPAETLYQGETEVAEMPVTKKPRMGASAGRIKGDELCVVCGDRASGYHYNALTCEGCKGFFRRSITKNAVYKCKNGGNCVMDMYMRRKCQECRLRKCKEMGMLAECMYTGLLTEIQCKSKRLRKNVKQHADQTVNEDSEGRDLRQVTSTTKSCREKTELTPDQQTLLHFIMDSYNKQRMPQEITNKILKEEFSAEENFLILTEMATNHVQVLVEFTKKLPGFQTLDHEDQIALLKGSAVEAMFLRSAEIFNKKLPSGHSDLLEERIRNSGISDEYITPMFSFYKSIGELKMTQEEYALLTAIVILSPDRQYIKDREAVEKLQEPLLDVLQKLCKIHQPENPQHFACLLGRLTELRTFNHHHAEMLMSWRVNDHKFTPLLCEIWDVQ
Oxysterols receptor LXR-alpha (Homo sapiens), sequence (Q13133 whole entry, looked up, the tested form may be a part): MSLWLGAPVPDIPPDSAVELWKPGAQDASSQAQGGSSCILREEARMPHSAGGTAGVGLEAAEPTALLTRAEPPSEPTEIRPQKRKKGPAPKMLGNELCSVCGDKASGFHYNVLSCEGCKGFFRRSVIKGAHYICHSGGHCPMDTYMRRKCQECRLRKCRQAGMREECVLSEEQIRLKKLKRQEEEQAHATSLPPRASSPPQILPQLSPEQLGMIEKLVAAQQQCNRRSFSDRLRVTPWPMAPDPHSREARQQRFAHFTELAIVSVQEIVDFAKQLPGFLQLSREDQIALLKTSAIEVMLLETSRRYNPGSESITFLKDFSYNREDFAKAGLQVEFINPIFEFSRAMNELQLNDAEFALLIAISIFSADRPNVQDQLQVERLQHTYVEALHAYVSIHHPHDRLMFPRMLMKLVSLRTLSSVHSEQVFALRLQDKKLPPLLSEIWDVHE
human RAR-related Orphan Receptor beta (RORb), RORB (gene 6096), sequence (Q92753 whole entry, looked up, the tested form may be a part): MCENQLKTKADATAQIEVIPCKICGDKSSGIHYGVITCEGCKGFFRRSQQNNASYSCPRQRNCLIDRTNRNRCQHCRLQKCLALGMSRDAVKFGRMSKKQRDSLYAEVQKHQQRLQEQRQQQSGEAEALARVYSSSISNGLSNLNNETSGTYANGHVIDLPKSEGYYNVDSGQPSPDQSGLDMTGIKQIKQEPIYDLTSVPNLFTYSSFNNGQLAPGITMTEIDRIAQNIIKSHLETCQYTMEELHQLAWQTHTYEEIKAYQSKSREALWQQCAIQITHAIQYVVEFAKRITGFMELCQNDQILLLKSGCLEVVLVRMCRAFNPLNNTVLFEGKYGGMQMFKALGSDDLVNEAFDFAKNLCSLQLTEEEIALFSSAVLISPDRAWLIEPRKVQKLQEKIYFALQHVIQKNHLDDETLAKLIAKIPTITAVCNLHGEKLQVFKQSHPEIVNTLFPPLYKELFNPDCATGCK

Oc1cc(Cl)ccc1Cl
outcome [1]: inactive | outcome [2]: inactive | outcome [3]: inactive | outcome [4]: inactive | outcome [5]: inactive | outcome [6]: inactive | outcome [7]: inactive | outcome [8]: inactive

C=CC(=O)OC
outcome [1]: inactive | outcome [9]: inactive | outcome [10]: inactive | outcome [3]: inactive | outcome [11]: inactive | outcome [12]: inactive | outcome [4]: inactive | outcome [13]: inactive | outcome [14]: inactive | outcome [15]: inactive | outcome [16]: inactive | outcome [17]: inactive | outcome [7]: inactive

N#Cc1cccc(C#N)c1
outcome [1]: inactive | outcome [2]: inactive | outcome [3]: inactive | outcome [18]: inactive | outcome [12]: inactive | outcome [4]: inactive | outcome [16]: inactive | outcome [17]: inactive | outcome [6]: inactive | outcome [19]: inactive

CCC(Br)(CC)C(=O)NC(N)=O
outcome [1]: inactive | outcome [9]: inactive | outcome [18]: inactive | outcome [13]: inactive | outcome [14]: inactive | outcome [15]: inactive | outcome [16]: inactive | outcome [19]: inactive

Cc1ncc(C[n+]2csc(CCO)c2C)c(N)n1
outcome [1]: inactive | outcome [2]: inactive | outcome [3]: inactive | outcome [11]: inactive | outcome [12]: inactive | outcome [20]: inactive | outcome [16]: inactive | outcome [17]: inactive | outcome [7]: inactive | outcome [19]: inactive

c1ccc(P(c2ccccc2)c2ccccc2)cc1
outcome [10]: inactive | outcome [5]: inactive | AC50 [13]: 38.6 µM (active) | outcome [16]: inactive | outcome [17]: inactive | outcome [6]: inactive | outcome [7]: inactive | AC50 [19]: 82.9 µM (active)

O=C(NC(=O)c1c(F)cccc1F)Nc1ccc(Oc2ccc(C(F)(F)F)cc2Cl)cc1F
outcome [1]: inactive | outcome [9]: inactive | outcome [2]: inactive | outcome [18]: inactive | outcome [11]: inactive | outcome [12]: inactive | outcome [4]: inactive | outcome [5]: inactive | outcome [13]: inactive | outcome [14]: inactive | outcome [15]: inactive | outcome [16]: inactive | outcome [17]: inactive | outcome [6]: inactive | outcome [7]: inactive | outcome [8]: inactive

O=C(O)CCCc1ccc(N(CCCl)CCCl)cc1
outcome [9]: inactive | outcome [2]: inactive | outcome [3]: inactive | outcome [12]: inactive | outcome [4]: inactive | outcome [5]: inactive | outcome [20]: inactive | outcome [13]: inactive | outcome [17]: inactive | outcome [6]: inactive | outcome [7]: inactive | AC50 [19]: 27.3 µM (active) | outcome [8]: inactive

C=CCc1ccc(OC(=O)Cc2ccccc2)c(OC)c1
outcome [1]: inactive | outcome [10]: inactive | outcome [2]: inactive | outcome [18]: inactive | outcome [12]: inactive | outcome [5]: inactive | outcome [13]: inactive | outcome [14]: inactive | outcome [15]: inactive | outcome [16]: inactive | outcome [7]: inactive | outcome [19]: inactive

CN1C(=O)CCS(=O)(=O)C1c1ccc(Cl)cc1 (stereo unspecified)
outcome [1]: inactive | outcome [3]: inactive | outcome [12]: inactive | outcome [4]: inactive | outcome [5]: inactive | outcome [14]: inactive | outcome [8]: inactive

CCCCCCC1CCOC1=O (stereo unspecified)
outcome [1]: inactive | outcome [2]: inactive | outcome [3]: inactive | outcome [4]: inactive | outcome [20]: inactive | outcome [7]: inactive | AC50 [19]: 23.3 µM (active)

CC(C)(O)C#N
outcome [1]: inactive | outcome [9]: inactive | outcome [10]: inactive | outcome [18]: inactive | outcome [12]: inactive | outcome [4]: inactive | AC50 [13]: 78.5 µM (active) | outcome [15]: inactive | outcome [16]: inactive | outcome [17]: inactive | outcome [6]: inactive | outcome [7]: inactive | outcome [19]: inactive | outcome [8]: inactive
